Compound activity deposited in PubChem by several laboratories.
FBA Mtb inh: inhibitors of M. tuberculosis fructose-bisphosphate aldolase | AID 588726 | hit rate 2.3% among 360,000 | purified M. tuberculosis FBA, fluorescence read-out | inhibition, % at 1 µM;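 note: 0% = vehicle and 100% = reference inhibitor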
Target sequence (P9WQA3 whole entry, looked up): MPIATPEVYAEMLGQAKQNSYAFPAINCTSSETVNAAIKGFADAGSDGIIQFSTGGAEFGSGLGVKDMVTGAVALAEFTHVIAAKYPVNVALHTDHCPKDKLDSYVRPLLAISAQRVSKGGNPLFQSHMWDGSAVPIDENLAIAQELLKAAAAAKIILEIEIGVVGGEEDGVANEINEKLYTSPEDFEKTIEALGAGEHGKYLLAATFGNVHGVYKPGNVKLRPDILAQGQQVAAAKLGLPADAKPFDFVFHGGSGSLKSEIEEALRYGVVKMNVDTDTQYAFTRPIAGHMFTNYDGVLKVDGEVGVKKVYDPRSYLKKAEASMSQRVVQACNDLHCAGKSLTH
GDH-TPI counter-1: GDH-TPI coupled enzyme inhibition counter-screen; GDH-TPI coupled enzyme counterscreen, NADH absorbance; inhibition, % at 4.8 µM; hit rate 1.2% among 360,000; AID 588335; in the data active = inhibition above about 30%;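 note: 0% = DMSO wells and 100% = wells lacking the enzyme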
FadD28 binding: inhibitors of Mycobacterium tuberculosis FadD28 bisubstrate binding; FadD28 bisubstrate probe binding, fluorescence polarization; inhibition, % at 12.5 µM; hit rate 0.22% among 360,000; in the data active = inhibition above about 8.5%, passing the limit was not always enough
SARS 3CLpro inh: SARS-CoV 3CLpro protease inhibition; P0C6X7; recombinant SARS-CoV 3CLpro, quenched FRET peptide cleavage; inhibition, % at 6 µM; hit rate 0.14% among 290,000; AID 1706; in the data active = inhibition above about 12%
BioA inh: BioA (M. tuberculosis) enzyme inhibition | purified M. tuberculosis BioA enzyme, plate reader | inhibition, % at 9.99 µM | hit rate 0.096% among 360,000 | AID 602481; in the data active = inhibition above about 40%
Mtb FBA confirm: Mtb FBA inhibition, confirmed. shares compounds with FBA Mtb inh. purified M. tuberculosis FBA, fluorescence read-out. inhibition, % at 1 µM. hit rate 78% among 5,600. AID 651616;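 note: 0% = vehicle wells and 100% = reference inhibitor wells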
GDH-TPI counter-2: inhibits GDH-TPI coupling enzymes, flagging Mtb FBA hits; shares compounds with FBA Mtb inh; GDH-TPI coupled enzyme counterscreen, fluorescence; inhibition, % at 1 µM; hit rate 81% among 5,600; AID 652141; in the data active = inhibition above about 10%
The depositor's hits bear a star; . = no result given; + = active, no number. Shown are actives, neighbours in structure and some others; about 3.1% of the full set was active somewhere. Cut-off read from the data, not from the text of the source, unless noted: active = inhibition above about 27%; inactive = the rest.

SMILES	FBA Mtb inh	GDH-TPI counter-1	FadD28 binding	SARS 3CLpro inh	BioA inh	Mtb FBA confirm	GDH-TPI counter-2
C[C@H](CO)N1C[C@H](C)[C@@H](CN(C)C(=O)Nc2ccccc2)Oc2c(NC(=O)C3CC3)cccc2C1=O	.	.	.	.	1	.	.
CCNC(=O)COC(=O)c1ccc(-c2nc3ccccc3s2)s1	59*	21	-3	-2	.	+	+
CNc1ccc(-c2ccccc2CO)cn1	51*	9	-3	.	-1	45*	27*
CCOc1cc(/C=C/C(=O)c2ccc3c(c2)OCCO3)ccc1OCC(=O)N(C)C	-1	11	-1	-1	-1	.	.
CCn1c(=O)c2cc(C(=O)NC(C)C)sc2c2ccccc21	44*	5	-6	3	1	.	+
CC(=O)c1ccc2c(c1)c(C#N)c1ccccc1[n+]2[O-]	94*	16	-2	-2	0	8	0
CCc1cc(=O)oc2cc(C)cc(OCC(C)=O)c12	77*	12	-1	-1	1	56*	46*
CCOc1ccccc1C1C2=C(COC2=O)Nc2cc3c(cc21)OCO3 (configuration not stated)	11	2	1	-1	.	.	.
NC(=O)COC(=O)c1cc(Cl)cc(Cl)c1N	89*	-6	-2	-2	.	+	+
CC(=O)Oc1ccc(C2C3=C(CC(C)(C)CC3=O)Nc3cc4c(cc32)OCCO4)cc1 (configuration not stated)	47*	43*	-3	0	.	72*	63*
COc1ccc2cc(C(=O)C3CCCN(Cc4cnc(C)s4)C3)ccc2c1 (configuration not stated)	41*	9	-4	-1	.	+	+
CC(C)NC(=O)Nc1ccc2c(c1)C(=O)N(C)[C@@H]1CC[C@H](CC(=O)NC3CCCCC3)O[C@H]1CO2	.	.	.	.	4	.	.
Cc1ccc(NC(=O)CN(C)CC(=O)Nc2ccccc2C(=O)Nc2ccccc2)cc1	73*	0	1	2	.	6	-4
COCCCn1c(N)c(C(=O)NCCC(C)C)c2nc3ccccc3nc21	34*	2	0	5	.	74*	62*
O=C(NCc1ccccc1)[C@]1(CCS(=O)(=O)c2ccccc2)N=C(c2ccc(OCCCO)cc2)O[C@@H]1c1ccccc1	.	.	.	.	0	.	.
C=C1CC(C(=O)N/N=C/c2ccc(O)cc2)C1	4	4	1	1	.	.	.
Cc1onc(-c2ccccc2)c1C(=O)NC(=S)NNC(=O)c1ccncc1	4	13	0	3	1	.	.
C[C@@H]1CN([C@H](C)CO)C(=O)c2cc(C#CC3CCCCC3)cnc2O[C@H]1CN(C)C	.	.	.	.	1	.	.
Cc1oc2c(CN3CCOCC3)c(O)ccc2c(=O)c1-c1ccccc1	98*	24	-2	5	3	+	+
COc1cccc(NC(=O)N(C)C[C@@H]2OCc3cnnn3CCCC(=O)N([C@H](C)CO)C[C@H]2C)c1	.	.	.	.	0	.	.
CCOC(=O)C1=C(N)OC2=C(C(=O)CCC2)C1c1cccnc1 (configuration not stated)	0	-3	-1	-2	1	.	.
Cc1ccc(C(=O)NN2C(=O)C3C4C=CC(C4)[C@@H]3C2=O)cc1 (some centres not stated)	4	7	0	1	.	.	.
Cc1ccc(/C=N/NC(=O)Cn2cnc3c2c(=O)n(C)c(=O)n3C)s1	-1	16	-3	4	.	.	.
C[C@H](CO)N1C[C@H](C)[C@@H](CN(C)C(=O)C2CC2)Oc2cc(-c3cccc(F)c3)ccc2S1(=O)=O	.	.	.	.	9	.	.
Cn1nc(-c2ccc(Cl)cc2)c2cc(C(=O)NCCCN3CCOCC3)sc21	29*	16	-14	-2	2	67*	56*
NC1=NC(=Nc2cccc(S(N)(=O)=O)c2)c2ccccc21	0	8	-4	-8	6	.	.
CCOc1ccc2oc(-c3ccccc3)c(C(=O)N3CCN(CCO)CC3)c2c1	42*	6	-1	-1	.	93*	90*
CCNC(=S)N1CCc2cc(OC)c(OC)cc2C1COc1ccccc1OC (configuration not stated)	38*	-5	-4	1	4	+	+
